# Measurements: PubChem BioAssay (EPA / NIEHS)
# Records with an inconclusive call do not appear. Calls of active or inactive are those of the source. Rule for the calls: active = hit-call score of the fitted dose curve at least 0.9, where 1 is the maximum; inconclusive = response in the unintended direction; inactive = score below 0.9.
# What was measured:
# [1] = biological target: rat Gamma-Aminobutyric Acid Type B Receptor (GABBR), Gabbr1 (gene 81657) (UniProt Q9Z0U4); assay: NVS_GPCR_rGABBR: NovaScreen (NVS) G Protein-Coupled Receptor Assay for rat Gamma-Aminobutyric Acid Type B Receptor (GABBR) (AID 2283301)
# Method in brief: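 Radioligand displacement on rat cortical membranes, 1 h, filter-based scintillation counting. Primary screen at 25 uM in duplicate; compounds passing threshold re-tested in concentration-response up to 50 uM; loss of binding fitted against DMSO.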
# [2] = biological target: rat Histamine Receptor (H3), Hrh3 (gene 85268) (UniProt Q9QYN8); assay: NVS_GPCR_rH3: NovaScreen (NVS) G Protein-Coupled Receptor Assay for rat Histamine Receptor (H3) (AID 2283303)
# Method in brief: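 Rat forebrain membranes incubated 1 h with compound; radioligand displacement measured by filter-based scintillation counting. Single-concentration duplicates at 25 µM, then concentration-response up to 50 µM, relative to DMSO.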
# [3] = biological target: Metabotropic glutamate receptor 1 (Rattus norvegicus) (UniProt P23385); assay: NVS_GPCR_rmMGluR1: NovaScreen (NVS) G Protein-Coupled Receptor Assay for rat Glutamate Metabotropic Receptor 1 (MGluR1) (AID 2283305)
# Method in brief: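 Rat cerebellum membrane preparation, radioligand displacement binding read by filter-based scintillation counting 1 hour after dosing. Initial duplicate single-point screen at 25 uM, then concentration-response up to 50 uM; loss of signal versus DMSO baseline scored.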
# [4] = biological target: rat Vasopressin 1 Receptor (V1), Avpr1a (gene 25107) (UniProt P30560); assay: NVS_GPCR_rV1: NovaScreen (NVS) G Protein-Coupled Receptor Assay for rat Vasopressin 1 Receptor (V1) (AID 2283316)
# Method in brief: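 Radioligand binding on rat liver membranes, 1.5 h incubation, filter-based scintillation counting. Single 25 uM screen in duplicate; chemicals meeting threshold (e.g. 30% inhibition) run in concentration-response up to 50 uM.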
# [5] = biological target: rat Neurokinin-3 Receptor (NK3), Tacr3 (gene 24808) (UniProt P16177); assay: NVS_GPCR_rNK3: NovaScreen (NVS) G Protein-Coupled Receptor Assay for rat Neurokinin-3 Receptor (NK3) (AID 2283310)
# Method in brief: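 Rat cortical membranes; radioligand binding with filtration and scintillation counting, 2 h after dosing. Primary screen in duplicate at 25 uM, then concentration-response up to 50 uM; loss of binding signal relative to DMSO.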
# Sequence of Metabotropic glutamate receptor 1 (Rattus norvegicus) (P23385 whole entry, looked up): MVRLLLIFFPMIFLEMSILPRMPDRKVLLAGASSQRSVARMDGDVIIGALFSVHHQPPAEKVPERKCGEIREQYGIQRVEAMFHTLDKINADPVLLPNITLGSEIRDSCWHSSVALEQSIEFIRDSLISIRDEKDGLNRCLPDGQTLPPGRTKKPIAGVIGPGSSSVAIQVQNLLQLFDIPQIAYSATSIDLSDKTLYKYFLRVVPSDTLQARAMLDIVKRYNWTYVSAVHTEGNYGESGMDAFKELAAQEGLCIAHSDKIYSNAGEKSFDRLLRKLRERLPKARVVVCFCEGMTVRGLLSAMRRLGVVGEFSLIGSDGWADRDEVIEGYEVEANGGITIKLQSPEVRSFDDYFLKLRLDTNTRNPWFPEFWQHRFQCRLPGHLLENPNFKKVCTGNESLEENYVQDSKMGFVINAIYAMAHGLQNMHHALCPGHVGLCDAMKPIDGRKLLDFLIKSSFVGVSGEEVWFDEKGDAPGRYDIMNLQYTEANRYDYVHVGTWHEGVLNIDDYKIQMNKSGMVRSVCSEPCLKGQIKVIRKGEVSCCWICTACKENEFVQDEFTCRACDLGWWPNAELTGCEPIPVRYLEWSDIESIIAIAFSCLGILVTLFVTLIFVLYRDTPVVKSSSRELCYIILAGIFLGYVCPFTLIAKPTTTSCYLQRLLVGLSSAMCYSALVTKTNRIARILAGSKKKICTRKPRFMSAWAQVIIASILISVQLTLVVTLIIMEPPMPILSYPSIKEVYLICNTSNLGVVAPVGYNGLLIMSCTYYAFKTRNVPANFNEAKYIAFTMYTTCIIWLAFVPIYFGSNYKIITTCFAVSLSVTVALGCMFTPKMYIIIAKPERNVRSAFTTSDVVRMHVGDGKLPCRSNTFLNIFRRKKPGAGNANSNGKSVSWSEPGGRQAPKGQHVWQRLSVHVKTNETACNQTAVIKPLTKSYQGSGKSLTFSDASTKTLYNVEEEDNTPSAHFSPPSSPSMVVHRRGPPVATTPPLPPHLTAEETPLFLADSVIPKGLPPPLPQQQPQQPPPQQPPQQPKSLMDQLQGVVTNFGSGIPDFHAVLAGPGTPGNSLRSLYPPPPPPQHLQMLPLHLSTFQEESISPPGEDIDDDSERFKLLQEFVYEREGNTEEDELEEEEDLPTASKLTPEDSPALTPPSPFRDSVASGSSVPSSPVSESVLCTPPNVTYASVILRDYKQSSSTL
# Sequence of rat Vasopressin 1 Receptor (V1), Avpr1a (gene 25107) (P30560 whole entry, looked up): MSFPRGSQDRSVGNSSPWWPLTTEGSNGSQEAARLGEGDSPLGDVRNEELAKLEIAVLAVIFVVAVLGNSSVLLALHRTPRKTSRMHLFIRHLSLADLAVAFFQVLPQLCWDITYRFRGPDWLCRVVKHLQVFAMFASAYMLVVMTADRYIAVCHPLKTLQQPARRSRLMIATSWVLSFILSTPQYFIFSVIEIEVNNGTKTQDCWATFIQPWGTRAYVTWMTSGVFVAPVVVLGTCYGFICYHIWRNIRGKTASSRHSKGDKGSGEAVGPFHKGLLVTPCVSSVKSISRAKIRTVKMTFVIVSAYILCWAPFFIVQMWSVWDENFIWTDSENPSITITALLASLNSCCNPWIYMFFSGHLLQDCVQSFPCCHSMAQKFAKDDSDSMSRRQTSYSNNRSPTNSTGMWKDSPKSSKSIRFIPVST
# Sequence of rat Gamma-Aminobutyric Acid Type B Receptor (GABBR), Gabbr1 (gene 81657) (Q9Z0U4 whole entry, looked up): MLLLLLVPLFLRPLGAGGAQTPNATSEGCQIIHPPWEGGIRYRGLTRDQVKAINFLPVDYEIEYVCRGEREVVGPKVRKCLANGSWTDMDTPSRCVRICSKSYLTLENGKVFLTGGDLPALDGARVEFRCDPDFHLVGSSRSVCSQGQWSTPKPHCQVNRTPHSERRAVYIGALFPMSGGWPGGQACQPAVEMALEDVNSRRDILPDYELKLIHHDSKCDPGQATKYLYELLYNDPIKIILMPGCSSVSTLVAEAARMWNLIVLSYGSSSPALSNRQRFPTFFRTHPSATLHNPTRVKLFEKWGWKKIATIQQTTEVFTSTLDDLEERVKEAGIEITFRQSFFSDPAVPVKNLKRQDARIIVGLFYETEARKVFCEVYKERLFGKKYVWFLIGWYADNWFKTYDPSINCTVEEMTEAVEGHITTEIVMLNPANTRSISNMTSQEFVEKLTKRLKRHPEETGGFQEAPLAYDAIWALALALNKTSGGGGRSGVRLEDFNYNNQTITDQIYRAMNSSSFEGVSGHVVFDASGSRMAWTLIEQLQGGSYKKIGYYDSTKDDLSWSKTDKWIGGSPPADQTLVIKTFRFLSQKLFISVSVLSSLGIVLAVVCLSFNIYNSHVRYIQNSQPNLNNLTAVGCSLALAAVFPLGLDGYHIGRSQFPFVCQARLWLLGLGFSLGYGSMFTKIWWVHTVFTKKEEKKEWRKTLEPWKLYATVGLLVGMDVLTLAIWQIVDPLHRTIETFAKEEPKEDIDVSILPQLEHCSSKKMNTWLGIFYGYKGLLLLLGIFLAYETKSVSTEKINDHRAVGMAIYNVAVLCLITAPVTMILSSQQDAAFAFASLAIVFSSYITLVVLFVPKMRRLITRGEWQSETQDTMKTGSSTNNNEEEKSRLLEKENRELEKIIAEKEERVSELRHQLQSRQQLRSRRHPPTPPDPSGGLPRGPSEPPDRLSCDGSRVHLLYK
# Sequence of rat Neurokinin-3 Receptor (NK3), Tacr3 (gene 24808) (P16177 whole entry, looked up): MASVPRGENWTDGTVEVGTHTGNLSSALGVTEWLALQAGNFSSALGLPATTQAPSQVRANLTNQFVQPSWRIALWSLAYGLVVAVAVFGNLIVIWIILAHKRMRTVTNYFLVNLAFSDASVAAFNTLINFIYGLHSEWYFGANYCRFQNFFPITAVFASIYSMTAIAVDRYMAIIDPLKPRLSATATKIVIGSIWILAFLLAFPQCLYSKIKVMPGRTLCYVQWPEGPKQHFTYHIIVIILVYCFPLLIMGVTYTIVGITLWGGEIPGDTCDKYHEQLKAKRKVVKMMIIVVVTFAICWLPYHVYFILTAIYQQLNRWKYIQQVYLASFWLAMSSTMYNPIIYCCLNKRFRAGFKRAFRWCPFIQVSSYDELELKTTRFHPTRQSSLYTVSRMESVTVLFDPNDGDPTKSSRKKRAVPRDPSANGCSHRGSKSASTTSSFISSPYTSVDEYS
# Sequence of rat Histamine Receptor (H3), Hrh3 (gene 85268) (Q9QYN8 whole entry, looked up): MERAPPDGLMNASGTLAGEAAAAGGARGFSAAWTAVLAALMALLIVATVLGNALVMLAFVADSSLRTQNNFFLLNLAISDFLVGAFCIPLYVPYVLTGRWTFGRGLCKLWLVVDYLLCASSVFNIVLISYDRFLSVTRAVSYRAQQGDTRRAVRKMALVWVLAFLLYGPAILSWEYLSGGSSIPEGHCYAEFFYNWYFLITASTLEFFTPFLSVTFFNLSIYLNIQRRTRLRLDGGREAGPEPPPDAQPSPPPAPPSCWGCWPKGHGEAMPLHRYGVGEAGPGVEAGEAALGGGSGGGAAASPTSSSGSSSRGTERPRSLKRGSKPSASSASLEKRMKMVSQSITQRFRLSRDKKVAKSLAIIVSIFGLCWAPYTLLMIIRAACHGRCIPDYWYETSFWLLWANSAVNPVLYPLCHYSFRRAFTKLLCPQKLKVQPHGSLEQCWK
smiles,measurement,setting,value
Cc1oc(-c2ccccc2)nc1CCOc1cccc2c1ccn2CCC(=O)O,AC50,[1],15.9 µM (active)
COc1ccc2c(c1)c(CC(=O)O)c(C)n2C(=O)c1ccc(Cl)cc1,outcome,[1],inactive
CNCc1cc(F)ccc1Oc1ccc(Cl)c(Cl)c1,outcome,[2],inactive
CC1(C)CC(N=C=O)CC(C)(CN=C=O)C1 (stereo not drawn),outcome,[3],inactive
COc1ccc(S(=O)(=O)N2C(=O)[C@@](c3ccccc3OC)(N3C[C@H](O)C[C@H]3C(=O)N(C)C)c3cc(Cl)ccc32)c(OC)c1,outcome,[3],inactive
same,outcome,[4],inactive
CCc1c(C(=O)NN2CCCCC2)nn(-c2ccc(Cl)cc2Cl)c1-c1ccc(Br)cc1,outcome,[5],inactive
Cc1cccc(Nc2cc(Cl)nc(SCC(=O)O)n2)c1C,AC50,[4],2.85 µM (active)
